Data reported in PubChem BioAssay (EPA / NIEHS).
Inconclusive results are not listed. The source holds several records for some structures; these can differ, active in one and inactive in another. The source made the active and inactive calls. Rule for the calls, unless noted: active = hit-call score of the fitted dose curve at least 0.9, where 1 is the maximum; inconclusive = response in the unintended direction; inactive = score below 0.9.

Key:
[1] = target: mouse Estrogen Receptor alpha (Era), Esr1 (gene 13982) (UniProt P19785); test: NVS_NR_mERa: NovaScreen (NVS) Nuclear Receptor Binding Assay for mouse Estrogen Receptor alpha (Era) (AID 2283378);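 note: hit means loss of bound radioligand signal relative to DMSO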
Chain of mouse Estrogen Receptor alpha (Era), Esr1 (gene 13982) (P19785 whole entry, looked up): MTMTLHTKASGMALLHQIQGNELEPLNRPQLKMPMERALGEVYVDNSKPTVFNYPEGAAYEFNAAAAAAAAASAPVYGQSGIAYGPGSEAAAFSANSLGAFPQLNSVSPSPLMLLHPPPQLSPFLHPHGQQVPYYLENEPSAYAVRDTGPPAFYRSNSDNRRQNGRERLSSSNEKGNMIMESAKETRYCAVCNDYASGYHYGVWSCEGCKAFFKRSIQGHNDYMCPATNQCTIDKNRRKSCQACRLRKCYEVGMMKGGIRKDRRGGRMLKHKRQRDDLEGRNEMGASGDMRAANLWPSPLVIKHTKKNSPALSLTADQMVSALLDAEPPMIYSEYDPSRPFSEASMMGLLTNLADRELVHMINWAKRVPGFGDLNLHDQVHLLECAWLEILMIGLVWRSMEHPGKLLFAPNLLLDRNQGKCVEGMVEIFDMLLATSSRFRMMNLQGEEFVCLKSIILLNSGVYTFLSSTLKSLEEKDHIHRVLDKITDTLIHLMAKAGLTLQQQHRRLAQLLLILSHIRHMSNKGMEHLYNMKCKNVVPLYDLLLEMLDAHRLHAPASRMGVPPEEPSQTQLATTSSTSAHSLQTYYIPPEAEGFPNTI
Method in brief: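 Filter scintillation counts of bound radioligand, measured 18 h post-dose, gave the readout; decreased signal relative to DMSO controls indicated displacement from mouse Era. Primary screen ran in duplicate at 25 uM; active chemicals were retested across concentrations.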

[2] = target: Estrogen receptor (Homo sapiens) (UniProt P03372); test: OT_ERa_GFPERaERE_0480: Odyssey Thera (OT) 8-hour HeLa Transcription Induction Assay for Estrogen Receptor (AID 2283381; active = hit-call score of the fitted dose curve at least 0.9, where 1 is the maximum; inactive = score below 0.9)
Chain of Estrogen receptor (Homo sapiens) (P03372 whole entry, looked up): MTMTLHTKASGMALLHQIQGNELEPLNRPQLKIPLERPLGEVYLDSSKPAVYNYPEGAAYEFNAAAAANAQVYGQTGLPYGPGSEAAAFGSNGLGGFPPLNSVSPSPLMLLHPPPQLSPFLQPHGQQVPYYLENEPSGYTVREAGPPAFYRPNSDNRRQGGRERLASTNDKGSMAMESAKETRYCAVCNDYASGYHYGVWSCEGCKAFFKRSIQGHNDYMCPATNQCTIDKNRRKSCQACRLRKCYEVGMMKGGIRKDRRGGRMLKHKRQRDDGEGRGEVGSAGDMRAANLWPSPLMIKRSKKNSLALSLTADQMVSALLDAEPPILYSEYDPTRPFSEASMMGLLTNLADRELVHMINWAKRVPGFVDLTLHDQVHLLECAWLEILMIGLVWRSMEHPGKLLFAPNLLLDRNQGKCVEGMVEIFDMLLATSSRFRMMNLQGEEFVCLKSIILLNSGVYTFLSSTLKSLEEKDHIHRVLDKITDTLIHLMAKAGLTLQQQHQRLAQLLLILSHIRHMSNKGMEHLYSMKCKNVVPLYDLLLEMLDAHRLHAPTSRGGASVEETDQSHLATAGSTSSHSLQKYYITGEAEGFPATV
Method in brief: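 An 8 h HeLa transcription-induction format with a GFP reporter under ERE control, read by fluorescence microscopy; single endpoint fitted positively with DMSO as baseline.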

[3] = target: Estrogen receptor (Homo sapiens) (UniProt P03372); test: OT_ERa_GFPERaERE_0120: Odyssey Thera (OT) 2-hour HeLa Transcription Induction Assay for Estrogen Receptor (AID 2283382)
Method in brief: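 Two-hour compound treatment of HeLa cells preceded microscopy imaging of an inducible fluorescent reporter. Image-based quantification gave one endpoint, analysed for signal increase relative to DMSO controls.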

[4] = target: Retinoic acid receptor RXR-alpha (Homo sapiens) (UniProt P19793); test: OT_NURR1_NURR1RXRa_0480: Odyssey Thera (OT) 8-hour HEK293T Protein Complementation Assay for Nurr1/retinoid X receptor (RXR) (AID 2283385)
Chain of Retinoic acid receptor RXR-alpha (Homo sapiens) (P19793 whole entry, looked up, the tested form may be a part): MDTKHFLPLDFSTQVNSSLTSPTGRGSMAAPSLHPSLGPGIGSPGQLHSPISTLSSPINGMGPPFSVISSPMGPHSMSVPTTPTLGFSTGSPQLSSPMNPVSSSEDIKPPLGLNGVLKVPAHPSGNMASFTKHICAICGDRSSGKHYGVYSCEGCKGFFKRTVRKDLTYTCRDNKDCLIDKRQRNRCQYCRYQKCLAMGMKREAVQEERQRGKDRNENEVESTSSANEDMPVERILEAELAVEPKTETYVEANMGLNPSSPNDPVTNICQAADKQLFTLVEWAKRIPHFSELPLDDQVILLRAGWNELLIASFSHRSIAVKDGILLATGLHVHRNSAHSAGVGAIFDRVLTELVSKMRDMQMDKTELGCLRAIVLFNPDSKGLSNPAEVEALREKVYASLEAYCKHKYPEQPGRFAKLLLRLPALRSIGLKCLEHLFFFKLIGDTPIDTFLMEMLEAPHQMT
Method in brief: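 Gain in fluorescent complementation signal over DMSO, measured 8 hours after chemical dosing of human kidney HEK293T cells, indicated enhanced Nurr1–RXRα association.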

[5] = target: Retinoic acid receptor RXR-alpha (Homo sapiens) (UniProt P19793); test: OT_NURR1_NURR1RXRa_1440: Odyssey Thera (OT) 24-hour HEK293T Protein Complementation Assay for Nurr1/retinoid X receptor (RXR) (AID 2283386)
Method in brief: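 Cell-based binding reporter: HEK293T cells, 24 h exposure, fluorescence-detected fragment complementation, DMSO as baseline.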

[6] = target: Peroxisome proliferator-activated receptor gamma (Homo sapiens) (UniProt P37231); test: OT_PPARg_PPARgSRC1_0480: Odyssey Thera (OT) 8-hour Protein-Complementation Assay for Peroxisome Proliferator-activated Receptor Gamma / SRC-1 Co-activator (AID 2283387);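 note: nuclear to cytoplasmic split Venus YFP fluorescence ratio reporting PPARg SRC-1 interaction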
Chain of Peroxisome proliferator-activated receptor gamma (Homo sapiens) (P37231 whole entry, looked up, the tested form may be a part): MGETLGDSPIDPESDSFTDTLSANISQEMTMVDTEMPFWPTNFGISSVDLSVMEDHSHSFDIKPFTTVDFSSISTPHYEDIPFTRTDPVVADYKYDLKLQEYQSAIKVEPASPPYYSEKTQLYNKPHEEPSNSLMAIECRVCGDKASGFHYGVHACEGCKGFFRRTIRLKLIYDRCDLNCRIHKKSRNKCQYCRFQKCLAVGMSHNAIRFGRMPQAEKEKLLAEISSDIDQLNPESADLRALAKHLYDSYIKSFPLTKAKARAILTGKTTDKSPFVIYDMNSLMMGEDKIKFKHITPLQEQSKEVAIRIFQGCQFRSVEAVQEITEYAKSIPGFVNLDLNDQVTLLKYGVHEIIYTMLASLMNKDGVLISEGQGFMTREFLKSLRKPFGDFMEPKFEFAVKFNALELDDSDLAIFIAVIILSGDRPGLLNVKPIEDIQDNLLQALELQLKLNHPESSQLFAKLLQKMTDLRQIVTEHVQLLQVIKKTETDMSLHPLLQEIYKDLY
Method in brief: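 Split-YFP (IFP1/IFP2) PPARg/SRC-1 reporter, HEK293T, 37 °C, 5% CO2; 8 h compound; formaldehyde fix + Draq5; high-content imaging, N/C ratio, ≥350 cells/image, positive direction vs DMSO.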

[7] = target: Peroxisome proliferator-activated receptor gamma (Homo sapiens) (UniProt P37231); test: OT_PPARg_PPARgSRC1_1440: Odyssey Thera (OT) 24-hour Protein-Complementation Assay for Peroxisome Proliferator-activated Receptor Gamma/ SRC-1 Co-activator (AID 2283388);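 note: nuclear to cytoplasmic ratio of reconstituted Venus YFP fluorescence in fixed imaged cells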
Method in brief: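 Readout: nuclear-to-cytoplasmic 488 nm fluorescence ratio, ≥350 cells per image, 8 images per well, after 24 h compound exposure of HEK293T expressing PPARg/SRC-1 split-YFP fusions. Activity fitted in positive direction against DMSO.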

[8] = target: Estrogen receptor beta (Homo sapiens) (UniProt Q92731); test: OT_ER_ERbERb_1440: Odyssey Thera (OT) 24-hour HEK293T Protein-Complementation Assay for Estrogen Receptor-beta/-beta Homodimer (AID 2283380);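 note: fluorescence gain from ER beta LBD homodimer complementation read by laser scanning cytometry; scored as signal increase over DMSO baseline for both agonists and antagonists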
Chain of Estrogen receptor beta (Homo sapiens) (Q92731 whole entry, looked up, the tested form may be a part): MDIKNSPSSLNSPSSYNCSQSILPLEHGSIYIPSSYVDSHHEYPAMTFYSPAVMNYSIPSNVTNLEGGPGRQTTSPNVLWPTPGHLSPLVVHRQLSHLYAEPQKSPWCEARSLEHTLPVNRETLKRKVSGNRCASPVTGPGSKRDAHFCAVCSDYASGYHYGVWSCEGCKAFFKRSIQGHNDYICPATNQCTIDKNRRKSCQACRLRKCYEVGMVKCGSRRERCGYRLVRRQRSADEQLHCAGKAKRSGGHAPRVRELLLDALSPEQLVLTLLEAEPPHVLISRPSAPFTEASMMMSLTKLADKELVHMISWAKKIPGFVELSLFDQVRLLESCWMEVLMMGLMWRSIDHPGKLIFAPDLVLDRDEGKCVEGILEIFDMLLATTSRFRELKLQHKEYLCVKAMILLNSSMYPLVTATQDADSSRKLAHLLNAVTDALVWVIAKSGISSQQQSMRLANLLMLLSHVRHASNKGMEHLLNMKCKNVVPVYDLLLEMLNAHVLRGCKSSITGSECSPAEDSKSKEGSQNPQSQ
Method in brief: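 HEK293T cells stably expressing human ER-beta LBD (aa 310-547) PCA homodimer pair, dosed 24 h; formaldehyde-fixed, Draq5-stained. Readout: increase in nuclear (agonist) or nuclear plus cytoplasmic (antagonist) fluorescence intensity versus DMSO, gain-of-signal fitting.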

[9] = CEETOX_H295R_11DCORT: CeeTox H295R High-throughput Steroidogenesis Assay for 11-Deoxycortisol (11DCORT) (AID 2283432; active = hit-call score of the fitted dose curve at least 0.9, where 1 is the maximum; inactive = score below 0.9;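 for AC50: human adrenal H295R cells prestimulated with 10 µM forskolin for 48 h; 11-deoxycortisol secreted into the medium measured by LC-MS/MS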); details: actives raise or lower the signal
Method in brief: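 Steroidogenesis in human H295R cells: 48 h chemical exposure after forskolin priming, 11-deoxycortisol measured by LC-MS/MS.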

[10] = CEETOX_H295R_OHPREG: CeeTox H295R High-throughput Steroidogenesis Assay for OH-Pregnenolone (OHPREG) (AID 2283434; active = hit-call score of the fitted dose curve at least 0.9, where 1 is the maximum; inactive = score below 0.9); details: actives raise or lower the signal
Method in brief: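 Readout: HPLC-MS/MS of 17alpha-hydroxypregnenolone in medium after 48 h chemical exposure of H295R cells pretreated with forskolin. Values fitted bidirectionally relative to DMSO; chemicals reducing viability to 20–70% were retested after 10-fold dilution.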

[11] = CEETOX_H295R_CORTIC: CeeTox H295R High-throughput Steroidogenesis Assay for Corticosterone (CORTIC) (AID 2283437; active = hit-call score of the fitted dose curve at least 0.9, where 1 is the maximum; inactive = score below 0.9;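 note: corticosterone secreted into medium quantified by mass spectrometry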;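 for AC50: human H295R adrenal cells prestimulated with forskolin before chemical exposure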); details: actives raise or lower the signal
Method in brief: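 Steps: seed H295R, adhere overnight; 10 uM forskolin 48 h; replace with chemical (0.1% DMSO) 48 h; extract medium with MTBE; quantify corticosterone by HPLC-MS/MS; score bidirectionally vs DMSO.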

[12] = CEETOX_H295R_CORTISOL: CeeTox H295R High-throughput Steroidogenesis Assay for Cortisol (AID 2283438; active = hit-call score of the fitted dose curve at least 0.9, where 1 is the maximum; inactive = score below 0.9;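 note: cortisol secreted into medium quantified by LC-MS/MS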); details: actives raise or lower the signal
Method in brief: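 Steroidogenesis in H295R, per modified OECD 456: 48 h forskolin (10 uM), then 48 h exposure, 0.1% DMSO. Cortisol by extraction and tandem MS; viability by MTT (570/650 nm); cytotoxic chemicals diluted and re-tested.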

[13] = CEETOX_H295R_DOC: CeeTox H295R High-throughput Steroidogenesis Assay for DOC (AID 2283439; active = hit-call score of the fitted dose curve at least 0.9, where 1 is the maximum; inactive = score below 0.9); details: actives raise or lower the signal
Method in brief: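 H295R, fsk 10 uM ×48 h pre, cmpd ×48 h (0.1% DMSO). Media → MTBE extr. → LC-MS/MS, DOC. Bidirectional fit vs DMSO; MTT viability same wells, re-test diluted if <70%.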

[14] = target: human Norepinephrine Transporter (NET), SLC6A2 (gene 6530) (UniProt P23975); test: NVS_TR_hNET: NovaScreen (NVS) Transporter Assay for human Norepinephrine Transporter (NET) (AID 2283377);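 note: cell-free membrane protein extracted from CHO cells expressing human NET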;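 for AC50: displacement of radioligand from human NET seen as loss of scintillation signal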
Chain of human Norepinephrine Transporter (NET), SLC6A2 (gene 6530) (P23975 whole entry, looked up): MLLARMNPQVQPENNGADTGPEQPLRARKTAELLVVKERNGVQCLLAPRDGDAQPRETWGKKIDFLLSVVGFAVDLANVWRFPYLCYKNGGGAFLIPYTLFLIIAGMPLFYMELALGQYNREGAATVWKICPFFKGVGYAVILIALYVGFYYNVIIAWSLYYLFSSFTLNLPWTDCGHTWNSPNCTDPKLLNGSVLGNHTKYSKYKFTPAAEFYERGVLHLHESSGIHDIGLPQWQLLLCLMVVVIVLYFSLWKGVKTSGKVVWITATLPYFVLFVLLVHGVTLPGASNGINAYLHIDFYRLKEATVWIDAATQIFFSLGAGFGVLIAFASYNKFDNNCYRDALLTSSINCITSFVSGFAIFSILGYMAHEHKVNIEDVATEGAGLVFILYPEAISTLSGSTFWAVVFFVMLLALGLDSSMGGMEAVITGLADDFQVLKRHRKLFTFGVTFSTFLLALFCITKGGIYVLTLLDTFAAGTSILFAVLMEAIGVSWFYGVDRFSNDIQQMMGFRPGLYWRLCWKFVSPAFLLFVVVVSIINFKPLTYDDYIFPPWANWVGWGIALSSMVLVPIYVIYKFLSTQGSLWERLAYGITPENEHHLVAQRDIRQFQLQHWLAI
Method in brief: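 In this cell-free binding screen, chemicals at 25 uM (duplicate) compete with a radioligand for CHO-derived human NET over 1 hour, with filter-based radiodetection.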

[15] = target: rat Serotonin Transporter (SERT), Slc6a4 (gene 25553) (UniProt P31652); test: NVS_TR_rSERT: NovaScreen (NVS) Transporter Assay for rat Serotonin Transporter (SERT) (AID 2283375)
Method in brief: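 Radioligand displacement, filter scintillation readout; rat forebrain membrane prep, 1 h post-dose. Single-conc 25 uM duplicate screen, then concentration-response on actives. Loss of signal vs DMSO baseline.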

[16] = target: human Dopamine Transporter (DAT), SLC6A3 (gene 6531) (UniProt Q01959); test: NVS_TR_hDAT: NovaScreen (NVS) Transporter Assay for human Dopamine Transporter (DAT) (AID 2283374);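 note: activity means loss of bound radioligand signal relative to DMSO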
Chain of human Dopamine Transporter (DAT), SLC6A3 (gene 6531) (Q01959 whole entry, looked up): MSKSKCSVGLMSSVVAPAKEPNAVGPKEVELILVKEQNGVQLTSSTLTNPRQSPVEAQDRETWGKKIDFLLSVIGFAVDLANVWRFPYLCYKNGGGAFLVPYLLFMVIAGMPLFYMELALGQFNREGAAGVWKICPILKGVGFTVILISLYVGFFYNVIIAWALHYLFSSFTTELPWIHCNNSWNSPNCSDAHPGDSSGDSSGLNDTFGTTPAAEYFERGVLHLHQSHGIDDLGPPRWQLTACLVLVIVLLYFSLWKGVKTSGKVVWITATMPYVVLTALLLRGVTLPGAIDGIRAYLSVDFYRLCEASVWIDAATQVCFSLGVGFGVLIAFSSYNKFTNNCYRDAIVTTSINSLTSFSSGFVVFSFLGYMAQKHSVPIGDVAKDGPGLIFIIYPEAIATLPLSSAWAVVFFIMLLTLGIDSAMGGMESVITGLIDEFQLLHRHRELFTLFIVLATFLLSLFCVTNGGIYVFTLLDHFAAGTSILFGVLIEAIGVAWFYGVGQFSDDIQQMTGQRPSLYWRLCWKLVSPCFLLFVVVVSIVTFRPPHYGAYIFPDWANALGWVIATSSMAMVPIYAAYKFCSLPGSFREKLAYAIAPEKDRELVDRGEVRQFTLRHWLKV
Method in brief: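 Extracted human SLC6A3 protein incubated 1 h with radioligand and test chemical; bound fraction separated on filters and counted. Single 25 uM duplicate screen preceded concentration-response follow-up; positive and negative controls on every plate.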

[17] = target: Agonist Androgen Response Element (ARE), AR (gene 367) (UniProt P10275); test: OT_AR_ARELUC_AG_1440: Odyssey Thera (OT) 24-hour CHO-K1 Luciferase Assay for Agonist Androgen Response Element (ARE) (AID 2283379)
Chain of Agonist Androgen Response Element (ARE), AR (gene 367) (P10275 whole entry, looked up): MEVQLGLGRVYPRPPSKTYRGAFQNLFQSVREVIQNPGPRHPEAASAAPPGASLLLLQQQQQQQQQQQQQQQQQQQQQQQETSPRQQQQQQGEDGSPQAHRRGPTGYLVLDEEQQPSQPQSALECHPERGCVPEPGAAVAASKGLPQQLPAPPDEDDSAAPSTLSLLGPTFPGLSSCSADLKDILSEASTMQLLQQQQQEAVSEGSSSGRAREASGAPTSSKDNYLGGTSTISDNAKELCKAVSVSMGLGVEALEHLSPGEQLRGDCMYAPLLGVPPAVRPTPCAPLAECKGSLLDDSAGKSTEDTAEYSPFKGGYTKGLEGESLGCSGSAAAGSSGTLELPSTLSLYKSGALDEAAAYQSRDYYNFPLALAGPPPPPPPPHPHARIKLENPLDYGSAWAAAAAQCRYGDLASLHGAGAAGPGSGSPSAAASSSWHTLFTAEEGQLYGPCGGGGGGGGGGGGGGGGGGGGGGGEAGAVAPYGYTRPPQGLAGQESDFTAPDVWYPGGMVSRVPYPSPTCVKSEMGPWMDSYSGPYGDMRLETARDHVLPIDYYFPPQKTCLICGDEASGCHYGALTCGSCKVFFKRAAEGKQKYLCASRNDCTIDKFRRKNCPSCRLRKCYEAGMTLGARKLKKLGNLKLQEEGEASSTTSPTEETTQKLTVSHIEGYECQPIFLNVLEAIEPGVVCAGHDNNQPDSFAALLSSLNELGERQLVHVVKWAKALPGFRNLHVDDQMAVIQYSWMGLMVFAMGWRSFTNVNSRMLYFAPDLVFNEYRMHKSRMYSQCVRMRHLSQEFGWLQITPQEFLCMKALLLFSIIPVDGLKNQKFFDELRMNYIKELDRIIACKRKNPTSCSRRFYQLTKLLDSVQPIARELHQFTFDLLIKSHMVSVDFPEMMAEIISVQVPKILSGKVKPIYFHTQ
Method in brief: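 Luminescence increase above DMSO, read after a 24 h compound treatment of CHO-K1 cells expressing an androgen response element luciferase reporter, gives the single primary endpoint; concentration-response fitting used the positive direction.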

[18] = target: Bile acid receptor (Homo sapiens) (UniProt Q96RI1); test: OT_FXR_FXRSRC1_0480: Odyssey Thera (OT) 8-hour HEK293T Protein-Complementation Assay for Farnesoid X receptor/SRC-1 Co-activator (AID 2283383)
Method in brief: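 Readings were taken 8 h after dosing HEK293T cells in a split-reporter complementation format pairing FXR with SRC-1. Increased fluorescence relative to DMSO-treated wells defined activity.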

[19] = CEETOX_H295R_ANDR: CeeTox H295R High-throughput Steroidogenesis Assay for Androstenedione (ANDR) (AID 2283436; active = hit-call score of the fitted dose curve at least 0.9, where 1 is the maximum; inactive = score below 0.9;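 note: human H295R adrenal cells exposed for 48 h with androstenedione measured in medium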); details: actives raise or lower the signal
Method in brief: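 Steroidogenesis in H295R adrenal cells after 48 h dosing; androstenedione quantified by LC-MS/MS, with DMSO as negative control and baseline for bidirectional curve fitting.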

Measured: AC50

CCCC(CCC)C(=O)O
active: [4] 90.4 µM
inactive: [1] | [2] | [3] | [4] | [5] | [6] | [7]

c1ccc2c(c1)-c1cccc3c1c-2cc1ccccc13
active: [3] 77.5 µM | [5] 11.2 µM | [9] 2.55 µM | [10] 2 µM | [13] 1.84 µM
inactive: [1] | [8] | [2] | [4] | [5] | [6] | [7] | [11] | [12]

OC[C@H]1O[C@@H]2O[C@H]3[C@H](O)[C@@H](O)[C@@H](O[C@H]4[C@H](O)[C@@H](O)[C@@H](O[C@H]5[C@H](O)[C@@H](O)[C@@H](O[C@H]6[C@H](O)[C@@H](O)[C@@H](O[C@H]7[C@H](O)[C@@H](O)[C@@H](O[C@H]1[C@H](O)[C@H]2O)O[C@@H]7CO)O[C@@H]6CO)O[C@@H]5CO)O[C@@H]4CO)O[C@@H]3CO
inactive: [8] | [2] | [3] | [4] | [5] | [6] | [7]
active: [1] 10.3 µM

CNC(C)=O
inactive: [14] | [8] | [2] | [3] | [4] | [5] | [6] | [7]

Cc1ccc(S(=O)(=O)NC(=O)NN2CCCCCC2)cc1
inactive: [15] | [8] | [2] | [3] | [4] | [5] | [6] | [7]

OCCOCCOCCO
active: [16] 6.63 µM
inactive: [14] | [1] | [17] | [8] | [2] | [3] | [4] | [5] | [6] | [7]

CC[C@H](C)C(=O)O[C@H]1C[C@H](O)C=C2C=C[C@H](C)[C@H](CC[C@@H](O)C[C@@H](O)CC(=O)O)[C@H]21
active: [9] 5.33 µM | [10] 1.06 µM | [11] 6.77 µM | [13] 2.7 µM
not listed: [1] | [14] | [15] | [17] | [18] | [19]
inactive: all other assays above

CC(C)CCCCCCOC(=O)C1CCCCC1C(=O)OCCCCCCC(C)C (stereo not given)
inactive: [1] | [8] | [2] | [3] | [18] | [4] | [5] | [6] | [7]

C=CCc1cc(S(=O)(=O)c2ccc(O)c(CC=C)c2)ccc1O
active: [16] 7.48 µM | [14] 6.96 µM | [1] 14.6 µM | [9] 6.4 µM | [10] 12.4 µM | [11] 0.0971 µM | [12] 5.57 µM | [13] 0.673 µM
inactive: [8] | [2] | [3] | [6] | [7] | [19]

CCc1cccc(CC)c1N
inactive: [17]

CCCCOC(=O)c1ccccc1
inactive: [17]

C[C@@H](Oc1ccc(CNC(=O)c2cccnc2Oc2ccc3c(c2)OCO3)c(F)c1)C(=O)O
inactive: [9] | [11] | [12] | [13]

OCc1c[nH]c2ccccc12
inactive: [19]
